According to PubChem BioAssay (NCATS):
Results filed as inconclusive are left out. Calls of active or inactive are those of the source. Unless noted, the call rests on the fitted dose curve; in most records, active means well fitted curve in either direction with a large enough effect (not every such curve was filed as active); inconclusive means small, poorly fitted or top-dose-only effect, or another doubt; inactive means flat fitted curve, though single readings scatter.

Experiments:
[1] = molecular target: Lysosomal acid glucosylceramidase (Homo sapiens) (UniProt P04062); assay: Glucocerebrosidase-p2 (AID 348; in the data active means potency below about 10 µM; further: potency means the concentration at half of the fitted maximal effect); details: purified GBA, blue fluorogenic substrate, 40 min
Lysosomal acid glucosylceramidase (Homo sapiens), sequence (P04062 whole entry, looked up): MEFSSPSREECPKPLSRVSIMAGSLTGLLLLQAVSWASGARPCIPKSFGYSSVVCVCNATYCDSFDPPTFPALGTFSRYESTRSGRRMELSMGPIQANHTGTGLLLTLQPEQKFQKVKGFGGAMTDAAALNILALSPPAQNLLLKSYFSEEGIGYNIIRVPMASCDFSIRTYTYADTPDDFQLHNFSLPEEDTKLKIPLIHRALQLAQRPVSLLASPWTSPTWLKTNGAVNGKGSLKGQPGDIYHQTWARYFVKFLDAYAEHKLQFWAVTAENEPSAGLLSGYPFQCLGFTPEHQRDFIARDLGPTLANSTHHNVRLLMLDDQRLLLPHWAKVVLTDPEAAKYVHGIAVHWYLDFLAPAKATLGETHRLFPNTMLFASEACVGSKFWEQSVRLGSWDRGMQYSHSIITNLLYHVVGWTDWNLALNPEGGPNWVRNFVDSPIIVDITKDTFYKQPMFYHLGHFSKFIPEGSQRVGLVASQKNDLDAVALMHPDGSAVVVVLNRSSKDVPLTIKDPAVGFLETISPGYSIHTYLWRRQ
Procedure, shortened: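 Compounds titrated from 0.6 nM upwards against 0.2 nM enzyme in pH 5.9 citric acid/KH2PO4, taurocholate, tween-20; blue fluorogenic substrate 80 uM, 40 min room temperature, stopped and read Ex 365/Em 440 for AC50.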

[2] = AP1 Signaling Pathway (AID 357); details: ME-180 AP-1-bla reporter, EGF-induced, beta-lactamase ratio, 5 h; at 7.69 µM (top of the series) unless noted;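 further: ME-180 reporter cells stimulated with EGF at its EC50 level; on the % scale 0 is the no-effect control and ±100 the full control effect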
Procedure, shortened: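 Modulation of EGF-driven AP-1 transcription was assessed with a beta-lactamase reporter in ME-180 cells. Compound and EC50 EGF were co-incubated 5 hours at 37 °C before 2.5-hour CCF4 loading at room temperature and dual-emission reading.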

[3] = Stat Signaling Pathway (AID 446); details: ME-180 SIE beta-lactamase reporter, IL-6 stimulated, 5 h; at 7.69 µM (top of the series) unless noted;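 further: ME-180 cervical cancer cells given 40 pM IL-6 alongside compound; SIE-controlled beta-lactamase reporter measured as 460/530 nm FRET emission ratio; on the % scale 0 is the no-effect control and ±100 the full control effect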
Procedure, shortened: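 Reporter line: ME-180 cervical carcinoma, SIE-beta-lactamase. Treatment: compound with 40 pM IL-6, 5 hrs, 37 C, in low-serum OPTI-MEM with 10 mM HEPES pH 7.3. Detection: 460/530 nm fluorescence.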

[4] = molecular target: Glucocorticoid receptor (Homo sapiens) (UniProt P04150); assay: GR-EFC Redistribution (AID 451; calls by dose curve; further: potency means the concentration at half of the fitted maximal effect); details: CHO-K1 GR-EFC translocation, beta-gal luminescence, 2 h
Glucocorticoid receptor (Homo sapiens), sequence (P04150 whole entry, looked up, the tested form may be a part): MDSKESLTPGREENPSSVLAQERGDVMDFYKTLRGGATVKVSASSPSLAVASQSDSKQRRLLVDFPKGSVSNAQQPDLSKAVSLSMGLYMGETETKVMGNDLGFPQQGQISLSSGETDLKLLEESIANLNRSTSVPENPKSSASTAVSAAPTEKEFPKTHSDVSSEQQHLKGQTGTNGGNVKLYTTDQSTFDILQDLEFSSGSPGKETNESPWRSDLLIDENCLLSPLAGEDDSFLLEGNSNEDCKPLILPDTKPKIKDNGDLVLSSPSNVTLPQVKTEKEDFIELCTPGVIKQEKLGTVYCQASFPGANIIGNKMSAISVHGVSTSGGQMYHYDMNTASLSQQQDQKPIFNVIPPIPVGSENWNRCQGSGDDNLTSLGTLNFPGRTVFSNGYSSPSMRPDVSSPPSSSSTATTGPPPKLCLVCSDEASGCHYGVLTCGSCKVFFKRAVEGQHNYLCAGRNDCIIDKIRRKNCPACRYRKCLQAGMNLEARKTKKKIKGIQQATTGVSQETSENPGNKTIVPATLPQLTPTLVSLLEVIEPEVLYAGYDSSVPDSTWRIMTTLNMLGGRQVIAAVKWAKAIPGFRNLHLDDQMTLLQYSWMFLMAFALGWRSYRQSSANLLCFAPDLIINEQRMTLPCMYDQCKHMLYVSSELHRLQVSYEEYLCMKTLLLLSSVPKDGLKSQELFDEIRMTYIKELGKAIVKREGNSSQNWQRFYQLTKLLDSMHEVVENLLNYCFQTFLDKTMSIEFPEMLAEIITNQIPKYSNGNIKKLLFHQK
Procedure, shortened: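 Translocation of GR-ED fusion to nuclear EA restores b-gal, read by luminescence after 1 h room-temperature detection. Engineered CHO-K1 biosensor cells, 1,000/well, exposed 2 h at 37 C to titrations up to 46 uM final.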

[5] = molecular target: Mitogen-activated protein kinase 10 (Mus musculus) (UniProt Q61831); assay: JNK3 AlphaScreen Assay (AID 530); details: JNK3 lysate, c-Jun phosphorylation; series mostly up to 57.1 µM;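 further: kinase came from lysate of stimulated human HepG2 cells; signal reports phosphorylation of biotinylated GST-cJun 1-79 at Ser73 with 10 µM ATP; on the % scale 0 is the no-effect control and ±100 the full control effect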
Procedure, shortened: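 Room-temperature AlphaScreen kinase assay; pre-activated HepG2 lysate as JNK3 source, biotin-GST-cJun(1-79) substrate, 10 uM ATP, compound 15 min preincubation.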

[6] = molecular target: 3',5'-cyclic-AMP phosphodiesterase 4B (Homo sapiens) (UniProt Q07343); assay: qHTS Assay for Inhibitors of PDE-IV (AID 607; active means well fitted activation curve with a large enough effect in the main read-out, with a control signal flat, not every such curve was filed as active; further: % of control where 0% means no effect); details: HEK293 ACTOne CNG channel cells, membrane potential fluorescence; series mostly up to 22.9 µM
3',5'-cyclic-AMP phosphodiesterase 4B (Homo sapiens), sequence (Q07343 whole entry, looked up): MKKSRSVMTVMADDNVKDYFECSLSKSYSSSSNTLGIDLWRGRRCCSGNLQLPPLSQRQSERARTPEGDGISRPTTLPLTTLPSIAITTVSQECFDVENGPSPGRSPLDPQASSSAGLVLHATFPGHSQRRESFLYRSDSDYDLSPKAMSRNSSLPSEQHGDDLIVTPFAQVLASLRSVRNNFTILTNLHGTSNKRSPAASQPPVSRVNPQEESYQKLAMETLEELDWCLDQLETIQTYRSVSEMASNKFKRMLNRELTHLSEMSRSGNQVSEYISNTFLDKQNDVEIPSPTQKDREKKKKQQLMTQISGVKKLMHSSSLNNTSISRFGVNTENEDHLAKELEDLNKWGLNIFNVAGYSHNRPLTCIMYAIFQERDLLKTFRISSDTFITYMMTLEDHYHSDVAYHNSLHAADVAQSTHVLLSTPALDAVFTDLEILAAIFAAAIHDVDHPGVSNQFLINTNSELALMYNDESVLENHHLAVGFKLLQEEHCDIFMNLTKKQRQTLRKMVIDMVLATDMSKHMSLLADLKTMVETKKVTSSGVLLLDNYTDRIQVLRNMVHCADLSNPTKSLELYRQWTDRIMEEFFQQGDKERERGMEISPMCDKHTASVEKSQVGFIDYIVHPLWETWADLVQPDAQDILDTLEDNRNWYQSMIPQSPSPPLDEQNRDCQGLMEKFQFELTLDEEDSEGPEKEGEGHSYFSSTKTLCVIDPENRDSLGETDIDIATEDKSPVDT
Procedure, shortened: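 Cell-based read-out of cAMP via a modified cyclic nucleotide-gated channel and membrane potential dye (535/590 nm) in HEK293 cells expressing PDE4 endogenously. Compounds tested up to 22.9 uM final; 100 uM RO 20-1724 reference.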

[7] = qHTS Assay for Identification of Small Molecule Agonists for Hypoxia Response Element Signaling Pathway (AID 914; active means well fitted activation curve with a large enough effect in the signal ratio, with a control signal flat, not every such curve was filed as active; the % refers to the signal ratio; further: % of control where 0% means no effect); details: ME-180 (cervical carcinoma) HRE-bla reporter, beta-lactamase ratio, CoCl2, 17 h; activation: stronger effect = higher value
Procedure, shortened: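 Compounds in a titration series were added to ME-180 reporter cells alongside an EC50 level of CoCl2. After 17 hours, beta-lactamase activity was read as the 460nm/530nm emission ratio of CCF4, giving AC50 values.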

[8] = qHTS Assay for Lipid Storage Modulators (AID 1519; calls by dose curve); details: Drosophila S3 cells, BODIPY lipid droplet/cell ratio, laser cytometry, cells loaded with oleic acid; for activity change, negative = inhibition: at 57.5 µM (top of the series)
Procedure, shortened: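 Cells seeded at 5,000 per well were treated with compounds over a concentration series and loaded with oleic acid (400 uM, as added). Lipid droplet fluorescence (488 nm excitation, 500-530 nm channel) was read by laser-scanning cytometry and normalized to 20 uM Triacsin C.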

[9] = Primary qHTS for small molecule stabilizers of the endoplasmic reticulum resident proteome: Secreted ER Calcium Modulated Protein (SERCaMP) assay (AID 1508630; active means well fitted inhibition curve with a large enough effect; further: on the % scale 0 is the no-effect control and ±100 the full control effect); details: SH-SY5Y GLuc-SERCaMP (Gaussia luciferase released on ER calcium loss) secretion, thapsigargin, luminescence; series mostly up to 38.4 µM
Procedure, shortened: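 GLuc-SERCaMP-expressing SH-SY5Y cells, pretreated 16 h with compound, are challenged with thapsigargin to empty ER calcium stores; after 4 h, coelenterazine is added directly to the medium and luminescence is imaged.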

[10] = molecular target: Cytochrome P450 1A2 (Homo sapiens) (UniProt P05177); assay: p450-cyp1a2 (AID 410; calls by dose curve;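 further: -100% = full effect of reference inhibitor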); details: recombinant CYP1A2, luciferin-ME demethylation, luminescence; series mostly up to 57 µM
Cytochrome P450 1A2 (Homo sapiens), sequence (P05177 whole entry, looked up): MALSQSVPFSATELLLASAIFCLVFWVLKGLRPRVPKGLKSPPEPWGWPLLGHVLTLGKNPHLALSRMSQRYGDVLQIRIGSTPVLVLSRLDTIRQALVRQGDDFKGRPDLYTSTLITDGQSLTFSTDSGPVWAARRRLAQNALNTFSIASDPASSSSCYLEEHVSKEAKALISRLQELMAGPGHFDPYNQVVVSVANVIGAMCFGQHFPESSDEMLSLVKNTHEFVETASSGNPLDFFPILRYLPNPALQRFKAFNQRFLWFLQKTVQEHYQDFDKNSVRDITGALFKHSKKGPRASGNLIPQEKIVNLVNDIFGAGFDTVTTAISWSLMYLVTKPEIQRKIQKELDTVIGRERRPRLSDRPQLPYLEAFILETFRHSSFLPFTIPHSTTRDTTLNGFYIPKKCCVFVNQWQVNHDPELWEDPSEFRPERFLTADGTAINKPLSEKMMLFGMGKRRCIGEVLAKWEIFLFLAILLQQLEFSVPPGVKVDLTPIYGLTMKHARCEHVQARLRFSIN
Procedure, shortened: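 Inhibition was calculated relative to 57 uM furafylline (full inhibition). The reaction used human CYP1A2 at 20nM with Luciferin-ME at its Km, 100uM, driven by an NADPH-regenerating system for 60 min at room temperature.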

[11] = NFAT Signaling Pathway (AID 444); details: Jurkat NFAT-bla M1, carbachol, beta-lactamase ratio, 5 h; at 7.69 µM (top of the series) unless noted
Procedure, shortened: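 Read-out: CCF4 FRET ratio (460 nm/530 nm) after 1 h RT dye loading, used for %activity and AC50 from titration series. Cells: Jurkat NFAT-β-lactamase/M1 line, treated with compound plus 1 uM carbachol for 5 h, 37 °C.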

[12] = measured here: cell count channel max response
[13] = measured here: lipid channel max response

SMILES | Potency [1] | activity change, negative = inhibition [2] | activity, negative = inhibition [3] | Potency [4] | Potency [5] | Potency [6] | activation [7] | activity change, negative = inhibition [8] | max response [8, 12] | max response [8, 13] | outcome [9] | Potency [10] | activity change, negative = inhibition [11]
O=C(c1cnccn1)N1CCC2(CCCN(Cc3ccccc3)C2)CC1 | > 11.4 µM (inactive) | -6.44% (inactive) | -11.8% (inactive) | > 46 µM (inactive) | inactive | inactive | 16.9% (inactive) | 1.18% (inactive) | 14.6% | 17.1% | inactive | – | –
CN1CCC2(CC1)CCN(C(=O)c1cccc(F)c1)CC2 | > 11.4 µM (inactive) | 2.25% (inactive) | – | > 46 µM (inactive) | inactive | inactive | – | -1.77% (inactive) | 3% | 2.59% | inactive | – | –
COCC(=O)N1CCC2(CC1)CCN(c1ncccn1)CC2 | > 11.4 µM (inactive) | – | -0.157% (inactive) | > 46 µM (inactive) | inactive | inactive | – | 3.55% (inactive) | 11.8% | 17.5% | inactive | inactive | 16.6% (inactive)
Cn1cccc1C(=O)N1CCC2(CCN(Cc3ccc(C#N)cc3)CC2)CC1 | > 11.4 µM (inactive) | 11.1% (inactive) | -2.38% (inactive) | > 46 µM (inactive) | – | inactive | – | 0.873% (inactive) | 7.43% | 9.77% | inactive | – | –
